Results as given in PubChem BioAssay (EPA / NIEHS).
Calls of active or inactive are those of the source. How the source made its calls: active means hit-call score of the fitted dose curve at least 0.9, where 1 is the maximum; inactive means score below 0.9.

assay: APR_HepG2_MicrotubuleCSK_1hr: Apredica 1-hour HepG2 Assay for Microtubule CSK Stabilty (AID 2282669); conditions: HepG2 microtubule cytoskeleton imaging, actives raise or lower the signal
Protocol: APR_HepG2_1hr is a cell-based, multiplexed-readout assay that uses HepG2, a human liver cell line, with measurements taken at 1 hour after chemical dosing in a 384-well plate.APR_HepG2_MicrotubuleCSK_1hr is one of 10 assay component(s) measured or calculated from the APR_HepG2_1hr assay. It is designed to make measurements of protein conformation, a form of conformation reporter, as detected with fluorescence intensity signals by HCS Fluorescent Imaging technology.Data from the assay component APR_HepG2_MicrotubuleCSK_1hr was analyzed into 1 assay endpoint. This assay endpoint, APR_HepG2_MicrotubuleCSK_1hr, was analyzed with bidirectional fitting relative to DMSO as the negative control and baseline of activity. Using a type of conformation reporter, measures of protein for gain or loss-of-signal activity can be used to understand the signaling at the cellular-level. Furthermore, this assay endpoint can be referred to as a primary readout, because this assay has produced multiple assay endpoints where this one serves a signaling function. To generalize the intended target to other relatable targets, this assay endpoint is annotated to the cell morphology intended target family, where the subfamily is cell conformation.
Cells were treated with dimethyl sulfoxide (DMSO) as a solvent control at a final concentration of 0.5% v/v or with compounds in DMSO with a resulting final DMSO concentration of 0.5% v/v. Compound treatment was done at concentrations of 0.39, 0.78, 1.56, 3.12, 6.24, 12.5, 25, 50, 100, and 200 uM in duplicate on each plate. Cells were treated with compounds for 1, 24, or 72 hr. Carbonyl […] m-chloro-phenylhydrazone (CCCP) and taxol were used as positive controls for mitochondrial function and cytoskeletal stability, respectively; DMSO served as the negative control for this experiment. Cells were fixed by the direct addition of 50 uL formaldehyde in Hank's Balanced Salt Solution (HBSS) to a final concentration of 3.7%. After incubation in the fixation medium for 30 min at room temperature (293-298 K), cells were rinsed twice with HBSS and treated with cell permeabilization buffer (16 uL of 0.5% Triton X-100) for 10 min at room temperature (293-298 K) before labeling. For mitochondrial membrane potential and mitochondrial measurements, pre-fixed cells were incubated with 50 uL of MitoTracker Red CMXRos (Invitrogen) at a concentration of 250 nM for 30 min before fixation. In the remaining cases, post-fixed cells were labeled by incubation with a multiplexed mixture of primary antibodies in HBSS for 60 min at room temperature (293-298 K) to detect immunoreactivity of c-Jun (1:500), phospho-histone H3 (1:100), phospho-histone H2A.x (1:200), p53 (1:400), alpha-tubulin (1:200) and Hoechst 33342 (2 ug/mL). Cells were labeled for multiplexed imaging on two separate plates: a) Hoechst 33342, MitoTracker Red, phospho-histone H3, and alpha-tubulin, and b) Hoechst 33342, phospho-histone H2A.x, and c-Jun. A final rinse with HBSS (50 uL) was performed before analysis. The primary and secondary antibodies for the proteins were phospho-histone H3 (rabbit anti-phospho-histone H3 and FITC-donkey anti-rabbit IgG), phospho-histone H2A.x (mouse anti-phospho-histone H2A.x and FITC-donkey anti-mouse IgG), c-Jun (rabbit anti-phospho-c-Jun and Cy3-donkey anti-rabbit IgG), p53 (sheep anti-p53 and Cy5-donkey anti-sheep IgG), alpha-tubulin (mouse anti-alpha-tubulin and Cy5-donkey anti-mouse IgG). These antibodies are available as the CellCiphr HepG2 assay kit (Millipore).Digital images of each well were captured using a Cellomics ArrayScan VTI (Thermo Scientific Cellomics) (0.8 NA objective, 0.63x optical coupler, and XF-93 filter set) at 20x magnification. The images were acquired using the autofocus feature of the ArrayScan instrument, which entails the following steps. First, the camera focuses on channel 1 (Hoechst 33342), where nuclei are identified. Second, a Z offset of 1 um is used for capturing mitochondria (MitoTracker Red). […]

Row | SMILES | outcome
1 | CN=C=S | inactive
2 | CC(C)(C)C(=O)C(Oc1ccc(Cl)cc1)n1cncn1 (stereo not given) | inactive
3 | N#CN=C1SCCN1Cc1ccc(Cl)nc1 | inactive
4 | CS(=O)(=O)c1cc(C(F)(F)F)ccc1C(=O)c1cnoc1C1CC1 | inactive
5 | C=C(C)CN(CC)c1c([N+](=O)[O-])cc(C(F)(F)F)cc1[N+](=O)[O-] | inactive
6 | O=C(O)c1c(Cl)ccc2cc(Cl)cnc12 | inactive
7 | COC(=O)NS(=O)(=O)c1ccc(N)cc1 | inactive
8 | CCOc1cc(C(C)(C)C)ccc1C1COC(c2c(F)cccc2F)=N1 (stereo not given) | inactive
9 | CCCCOCN(C(=O)CCl)c1c(CC)cccc1CC | inactive
10 | Cc1cnc(C2=NC(C)(C(C)C)C(=O)N2)c(C(=O)O)c1 (stereo not given) | inactive
11 | COC(=O)NC(=S)Nc1ccccc1NC(=S)NC(=O)OC | inactive
12 | CC1(C)CON(Cc2ccccc2Cl)C1=O | inactive
13 | Cc1c(COC(=O)[C@@H]2[C@H](/C=C(\Cl)C(F)(F)F)C2(C)C)cccc1-c1ccccc1 | inactive
14 | CC1(C)C(C=C(Cl)Cl)C1C(=O)OC(C#N)c1cccc(Oc2ccccc2)c1 (stereo not given) | inactive
15 | CCOP(=O)(OCC)Oc1nc(Cl)c(Cl)cc1Cl | inactive
16 | O=C1C2CC=CCC2C(=O)N1SC(Cl)(Cl)Cl (stereo not given) | inactive
17 | CC(C)Oc1cccc(NC(=O)c2ccccc2C(F)(F)F)c1 | inactive
18 | COP(=S)(OC)Oc1ccc([N+](=O)[O-])c(C)c1 | inactive
19 | COCC(=O)N(c1c(C)cccc1C)C(C)C(=O)OC (stereo not given) | inactive
20 | Cc1cc(C)nc(Nc2ccccc2)n1 | inactive

Row | SMILES | outcome
21 | COP(=S)(OC)SCn1nnc2ccccc2c1=O | inactive
22 | COC(=O)c1c(C(F)F)nc(C(F)(F)F)c(C2=NCCS2)c1CC(C)C | inactive
23 | CNC(=O)Oc1cccc2ccccc12 | inactive
24 | CSC(=O)c1c(C(F)F)nc(C(F)(F)F)c(C(=O)SC)c1CC(C)C | inactive
25 | COc1cc(Cl)c(OC)cc1Cl | inactive
26 | O=c1n(Cl)c(=O)n(Cl)c(=O)n1Cl | inactive
27 | CCNC(=O)NC(=O)C(C#N)=NOC | inactive
28 | COC(=O)N(C(=O)N1CO[C@@]2(C(=O)OC)Cc3cc(Cl)ccc3C2=N1)c1ccc(OC(F)(F)F)cc1 | inactive
29 | CCCC(=NOCC)C1=C(O)CC(CC(C)SCC)CC1=O (stereo not given) | inactive
30 | CC1(C)CCC(=Cc2ccc(Cl)cc2)C1(O)Cn1cncn1 (stereo not given) | inactive
31 | CC(C)NC(=O)N1CC(=O)N(c2cc(Cl)cc(Cl)c2)C1=O | inactive
32 | CN/C(=N\[N+](=O)[O-])NCc1cnc(Cl)s1 | inactive
33 | CNC(=O)N(C)c1nnc(C(C)(C)C)s1 | inactive
34 | CCOP(=S)(OCC)Oc1nc(Cl)n(C(C)C)n1 | inactive
35 | C=CCOC(=O)C(C)(C)OC(=O)c1cc(-n2c(=O)cc(C(F)(F)F)n(C)c2=O)ccc1Cl | inactive
36 | CCN(CC)c1nc(C)cc(OP(=S)(OC)OC)n1 | inactive
37 | OC(c1ccc(Cl)cc1)(c1ccc(Cl)cc1)C(Cl)(Cl)Cl | inactive
38 | CC1(C)C(C(=O)OC(C#N)c2cccc(Oc3ccccc3)c2)C1(C)C (stereo not given) | inactive
39 | O=C(Nc1ccccc1-c1ccc(Cl)cc1)c1cccnc1Cl | inactive
40 | COc1cc(OC)nc(NC(=O)NS(=O)(=O)c2ncccc2OCC(F)(F)F)n1 | inactive
